Compounds without any hit were thinned out: in the full panel of roughly 79,000, 15% have a hit. A number with no mark means an inactive call. Active and inactive are the calls of the source. Cut-off read from the data, not from the text of the source: active = growth inhibition above about 70%; inactive = the rest.
Assays:
[1] = NCI Yeast Anticancer Drug Screen. Data for the rad50 strain (AID 155);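 note: 0% = growth of vehicle-only cultures of the same strain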; details: S. cerevisiae rad50 strain growth inhibition, active compounds read high
In short: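 Genetically altered yeast (DNA repair pathway); compound treatment; growth inhibition vs vehicle ctrl.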

[2] = NCI Yeast Anticancer Drug Screen. Data for the mec2-1 strain (AID 157); details: S. cerevisiae mec2-1 strain, active compounds read high
In short: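 mec2-1 yeast strain, carrying an alteration in DNA damage repair or cell cycle control, was exposed to compounds; growth inhibition was measured relative to vehicle-treated controls.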

[3] = NCI Yeast Anticancer Drug Screen. Data for the sgs1 mgt1 strain (AID 161);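 note: 0% = growth of cultures given vehicle only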; details: S. cerevisiae sgs1 mgt1 strain, active compounds read high
In short: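 Compounds are added to genetically altered yeast, and growth is compared with cultures given vehicle alone to give percent inhibition.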

[4] = NCI Yeast Anticancer Drug Screen. Data for the cln2 rad14 strain (AID 165);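 note: 0% = growth equal to vehicle treated cultures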; details: S. cerevisiae cln2 rad14 strain, active compounds read high
In short: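 Yeast carrying cln2 and rad14 alterations (cell cycle control and DNA damage repair) were exposed to compounds. Growth inhibition was measured against vehicle-treated controls.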

[5] = NCI Yeast Anticancer Drug Screen. Data for the bub3 strain (AID 167); details: S. cerevisiae bub3 mutant strain, active compounds read high
In short: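 Yeast carrying a defined mutation is treated with each compound, and growth is compared with that of vehicle-exposed cells to give inhibition.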

[6] = NCI Yeast Anticancer Drug Screen. Data for the mlh1 rad18 strain (AID 175); details: S. cerevisiae mlh1 rad18 strain growth inhibition, active compounds read high
In short: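 Growth inhibition of the yeast strain was measured after compound exposure and expressed relative to vehicle-treated controls. The strain carries defined defects in DNA damage repair.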

[7] = at 5.0 µM (retest, dose inferred, filed as 0.5)
[8] = at 50.0 µM (retest, dose inferred, filed as 5.0)

Row | Compound | growth inhibition [1, 7] [%] | growth inhibition [1, 8] | growth inhibition ([1]; at 50.0 µM) | growth inhibition [2, 7] [%] | growth inhibition [2, 8] | growth inhibition ([2]; at 50.0 µM) | growth inhibition [3, 7] [%] | growth inhibition [3, 8] | growth inhibition ([3]; at 50.0 µM) | growth inhibition [4, 7] [%] | growth inhibition [4, 8] | growth inhibition ([4]; at 50.0 µM) | growth inhibition [5, 7] | growth inhibition [5, 8] | growth inhibition ([5]; at 50.0 µM) | growth inhibition [6, 7] [%] | growth inhibition [6, 8] | growth inhibition ([6]; at 50.0 µM)
1 | COc1ccc2c(C)c(N=C=S)c(=O)oc2c1 | 35 | 79% (active) | 60.2% | 13 | 78% (active) | 69% | 34 | 81% (active) | 48% | 6 | 33% | 1.75% | 29% | 87% (active) | 89% (active) | 42 | 89% (active) | 74.7% (active)
2 | CCN(CC)CCCC(C)Nc1cc(F)cc2cccnc12 (stereo not given) | 10 | 81% (active) | 93.2% (active) | 4 | 31% | 63.2% | 28 | 75% (active) | 88.8% (active) | 10 | 30% | 44.9% | 15% | 41% | 88.3% (active) | 20 | 69% | 85.9% (active)
3 | CC(=O)Nc1ccc(C(C)(C)c2ccc(C)cc2)cc1 | 0 | 95% (active) | -4.5% | 0 | 98% (active) | -12.2% | -1 | 96% (active) | 24.1% | 2 | 96% (active) | 3.75% | 4% | 97% (active) | 57.5% | -1 | 96% (active) | -2.15%
4 | CC(/C=C1\CCC(CN(C)C)C1=O)c1cccc(Br)c1 (stereo not given) | -11 | 97% (active) | 93.8% (active) | -1 | 99% (active) | 94% (active) | 5 | 97% (active) | 93.5% (active) | 16 | 98% (active) | 92.2% (active) | 18% | 99% (active) | 92.7% (active) | 7 | 98% (active) | 91.6% (active)
5 | COc1ccc(C(=O)c2cc(Cl)ccc2N)cc1 | 16 | 93% (active) | 99% (active) | -1 | 87% (active) | 98.2% (active) | 8 | 91% (active) | 99.1% (active) | -8 | 71% (active) | 92.1% (active) | 1% | 73% (active) | 99.2% (active) | -1 | 95% (active) | 94.2% (active)
6 | COC(=O)/C=C(\NC1CC(OC2C[C@](O)(C(C)=O)Cc3c(O)c4c(c(O)c32)C(=O)c2c(OC)cccc2C4=O)OC(C)C1O)C(=O)OC (stereo not given in full) | 25 | 97% (active) | 97.5% (active) | 15 | 98% (active) | 97.7% (active) | -3 | 97% (active) | 97.7% (active) | 2 | 96% (active) | 94.9% (active) | 7% | 98% (active) | 74.2% (active) | -6 | 98% (active) | 98.3% (active)
7 | Cc1cccc2ccc3cc(CC(=O)O)c4cccc(C)c4c3c12 | 45 | 99% (active) | 99.7% (active) | 33 | 99% (active) | 99.8% (active) | 42 | 99% (active) | 99.8% (active) | 33 | 99% (active) | 99.5% (active) | 32% | 99% (active) | 99.8% (active) | 36 | 99% (active) | 99.7% (active)
8 | Cc1c2c(c(C)c3c1sc1ccccc13)CCN=C2 | 9 | 98% (active) | 55.5% | -14 | 98% (active) | 49.9% | -1 | 98% (active) | 57.6% | -21 | 98% (active) | 94.9% (active) | -5% | 98% (active) | 92.8% (active) | -8 | 99% (active) | 57.2%
9 | Cc1ccc(Cl)cc1NC(=O)N(C)CCOC(=O)Nc1cccc(Cl)c1 | 32 | 95% (active) | 88.7% (active) | 31 | 97% (active) | 91% (active) | 41 | 97% (active) | 92.9% (active) | 22 | 97% (active) | 90% (active) | 23% | 94% (active) | 92.3% (active) | 41 | 98% (active) | 90.5% (active)
10 | CCCCOC(=O)c1cnc[nH]c1=O | 3 | 17% | 0.5% | 2 | 3% | -2.65% | 0 | 8% | 8.15% | 4 | 3% | 10.4% | -5% | 14% | 3.55% | 24 | 12% | 8.65%
11 | Cc1ccc(Cc2n[nH]c(=O)n2N2C(=O)c3ccccc3C2=O)cc1 | 18 | 16% | -24.8% | 9 | 14% | -37.2% | 9 | 9% | -33.4% | 9 | 17% | -5.1% | 18% | 13% | -25.1% | 13 | 12% | -38.2%
12 | CC(C)(C)OC(=O)c1ccc(NCC2=C(Br)C(=O)C=CC2=O)cc1 | 18 | 98% (active) | 89.8% (active) | 12 | 99% (active) | 94% (active) | 15 | 97% (active) | 83.4% (active) | 5 | 94% (active) | 89.1% (active) | 0% | 96% (active) | 80.8% (active) | 14 | 99% (active) | 89.5% (active)
13 | C[C@H](CCC(=O)O)[C@H]1CC[C@H]2[C@@H]3CC[C@@H]4C[C@H](O)CC[C@]4(C)[C@H]3C[C@H](O)[C@]12C | -14 | 95% (active) | 99.2% (active) | 1 | 98% (active) | 98.8% (active) | -1 | 97% (active) | 99.3% (active) | -34 | 98% (active) | 99.3% (active) | -16% | 99% (active) | 98.8% (active) | -11 | 98% (active) | 99% (active)
14 | CC(CN(C)C)C(=O)c1cn(C)c2ccccc12 (stereo not given) | 1 | 3% | 9% | 5 | 2% | 16.8% | -2 | 3% | 30.3% | 3 | 4% | 12.6% | -2% | -4% | -9.05% | -2 | 1% | 70.2% (active)
15 | CCC1(C)C(C#N)(C#N)C1(C#N)C#N | -18 | 95% (active) | 81.7% (active) | -36 | 95% (active) | 92.6% (active) | -36 | 66% | 97.8% (active) | -42 | 85% (active) | 43.7% | -36% | 95% (active) | 95.4% (active) | -46 | 95% (active) | 98.2% (active)
16 | O=[N+]([O-])/C=C/c1c[nH]c2c1ccc1ccccc12 | 42 | 92% (active) | 84.4% (active) | 53 | 90% (active) | 84.7% (active) | 59 | 81% (active) | 94.2% (active) | 30 | 93% (active) | 89% (active) | 88% (active) | 95% (active) | 75.3% (active) | 55 | 94% (active) | 93.5% (active)
17 | CCN1CC(=O)N(C)C1=S | -9 | 5% | 84.7% (active) | -6 | -19% | 71.2% (active) | 8 | -11% | 89% (active) | 20 | 39% | 74.9% (active) | 12% | 18% | 83.8% (active) | -5 | -41% | 79.5% (active)
18 | CCCCCCCCCCCCCCC(=O)OCC[N+](C)(C)C | 33 | 98% (active) | 90.2% (active) | 24 | 98% (active) | 93% (active) | 45 | 99% (active) | 92.8% (active) | 33 | 98% (active) | 85.3% (active) | 44% | 99% (active) | 91.8% (active) | 27 | 97% (active) | 91.2% (active)
19 | CCCCCCC(=O)Nc1ccc(OC(=O)CCCCCC)c(=O)cc1 | 8 | 99% (active) | 98.8% (active) | 36 | 100% (active) | 99.2% (active) | 33 | 99% (active) | 99.3% (active) | -14 | 99% (active) | 98% (active) | 15% | 99% (active) | 99.2% (active) | 26 | 99% (active) | 98.5% (active)
20 | C=CCOCC(C)OC(=O)C(C)C (stereo not given) | -162 | -158% | 55.7% | -46 | -52% | -6.9% | -63 | -63% | 18.3% | -60 | -62% | 49% | -71% | -78% | 11.8% | -140 | -117% | 63.2%

Source: PubChem BioAssay (NCI)
